Test [1] has as its target Sphingosine kinase 1 (Homo sapiens) (UniProt Q9NYA1). The note with it: at 1 µM.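 Note: mean SPHK1 inhibition value reported from the GSK PKIS kinase panel screen.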
In test [2] the target is T1, Sphingosine kinase 2 (Homo sapiens) (UniProt Q9NRA0).
T1 sequence (whole entry): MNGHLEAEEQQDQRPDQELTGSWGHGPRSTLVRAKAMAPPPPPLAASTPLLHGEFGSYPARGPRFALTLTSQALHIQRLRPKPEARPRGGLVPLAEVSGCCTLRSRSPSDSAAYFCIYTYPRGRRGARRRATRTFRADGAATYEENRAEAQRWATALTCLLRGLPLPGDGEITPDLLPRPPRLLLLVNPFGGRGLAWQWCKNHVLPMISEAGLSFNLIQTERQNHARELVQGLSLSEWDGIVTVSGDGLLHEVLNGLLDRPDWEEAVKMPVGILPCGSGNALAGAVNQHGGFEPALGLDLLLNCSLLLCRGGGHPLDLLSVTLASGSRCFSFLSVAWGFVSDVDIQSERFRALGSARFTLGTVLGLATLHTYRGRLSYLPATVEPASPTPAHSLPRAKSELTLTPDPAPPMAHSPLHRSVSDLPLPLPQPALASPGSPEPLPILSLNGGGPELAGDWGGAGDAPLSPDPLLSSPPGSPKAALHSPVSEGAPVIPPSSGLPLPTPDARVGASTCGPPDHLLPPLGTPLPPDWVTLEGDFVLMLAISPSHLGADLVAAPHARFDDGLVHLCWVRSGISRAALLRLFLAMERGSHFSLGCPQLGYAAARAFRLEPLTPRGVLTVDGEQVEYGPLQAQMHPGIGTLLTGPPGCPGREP
The conditions noted are these: at 0.1 µM.

Test [3] deals with T1, Sphingosine kinase 2 (Homo sapiens). The note with it: at 1 µM.
Test [4] has as its target Casein kinase II subunit alpha (Homo sapiens) (UniProt P68400). The conditions noted are these: at 0.1 µM.
The target is the same in test [5]. The conditions noted are these: at 1 µM.
The target of test [6] is T2, Inhibitor of nuclear factor kappa-B kinase subunit alpha (Homo sapiens) (UniProt O15111).
T2 sequence (whole entry): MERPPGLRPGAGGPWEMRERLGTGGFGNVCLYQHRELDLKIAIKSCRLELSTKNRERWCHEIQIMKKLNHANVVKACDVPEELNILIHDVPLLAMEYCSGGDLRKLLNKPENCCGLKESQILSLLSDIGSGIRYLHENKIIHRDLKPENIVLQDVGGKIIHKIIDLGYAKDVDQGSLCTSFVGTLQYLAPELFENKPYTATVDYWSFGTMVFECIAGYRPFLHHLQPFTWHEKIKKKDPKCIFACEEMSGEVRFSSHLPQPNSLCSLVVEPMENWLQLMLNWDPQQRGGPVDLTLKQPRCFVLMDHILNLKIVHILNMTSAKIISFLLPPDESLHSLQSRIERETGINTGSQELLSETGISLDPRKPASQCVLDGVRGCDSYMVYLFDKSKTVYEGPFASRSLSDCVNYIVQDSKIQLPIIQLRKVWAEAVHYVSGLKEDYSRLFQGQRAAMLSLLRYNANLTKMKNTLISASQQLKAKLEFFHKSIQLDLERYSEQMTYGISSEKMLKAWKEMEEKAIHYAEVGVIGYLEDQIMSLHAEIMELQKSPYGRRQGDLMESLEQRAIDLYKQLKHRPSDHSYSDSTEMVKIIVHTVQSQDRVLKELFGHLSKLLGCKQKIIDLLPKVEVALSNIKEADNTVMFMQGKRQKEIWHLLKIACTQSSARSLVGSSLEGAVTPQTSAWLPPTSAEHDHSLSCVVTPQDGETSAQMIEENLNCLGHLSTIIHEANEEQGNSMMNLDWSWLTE
The conditions noted are these: at 0.1 µM.

For test [7], the target named is T2, Inhibitor of nuclear factor kappa-B kinase subunit alpha (Homo sapiens). The conditions noted are these: at 1 µM.
In test [8] the target is T3, Inhibitor of nuclear factor kappa-B kinase subunit beta (Homo sapiens) (UniProt O14920).
T3 sequence (whole entry): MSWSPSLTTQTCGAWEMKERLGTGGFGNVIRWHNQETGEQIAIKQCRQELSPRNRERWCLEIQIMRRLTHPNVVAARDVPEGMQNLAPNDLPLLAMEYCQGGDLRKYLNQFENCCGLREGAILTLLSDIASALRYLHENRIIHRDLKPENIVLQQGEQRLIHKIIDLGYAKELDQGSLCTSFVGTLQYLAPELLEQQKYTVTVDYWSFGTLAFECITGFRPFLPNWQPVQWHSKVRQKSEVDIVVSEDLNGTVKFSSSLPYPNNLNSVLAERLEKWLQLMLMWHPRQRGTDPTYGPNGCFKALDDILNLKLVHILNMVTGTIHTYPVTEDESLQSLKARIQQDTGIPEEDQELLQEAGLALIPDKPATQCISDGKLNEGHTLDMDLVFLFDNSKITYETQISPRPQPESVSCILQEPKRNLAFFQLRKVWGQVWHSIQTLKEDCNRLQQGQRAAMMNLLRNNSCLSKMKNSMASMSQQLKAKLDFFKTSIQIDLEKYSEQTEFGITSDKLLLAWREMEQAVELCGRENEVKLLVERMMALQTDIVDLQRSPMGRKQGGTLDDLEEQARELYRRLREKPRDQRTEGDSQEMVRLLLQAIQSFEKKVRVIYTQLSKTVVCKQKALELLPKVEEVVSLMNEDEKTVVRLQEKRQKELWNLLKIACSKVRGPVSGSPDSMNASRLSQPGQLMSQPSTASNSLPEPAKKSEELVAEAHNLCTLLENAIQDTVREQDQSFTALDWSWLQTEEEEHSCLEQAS
The conditions noted are these: at 0.1 µM.

Test [9] addresses T3, Inhibitor of nuclear factor kappa-B kinase subunit beta (Homo sapiens). The note with it: at 1 µM.
Test [10] concerns the target T4, Inhibitor of nuclear factor kappa-B kinase subunit epsilon (Homo sapiens) (UniProt Q14164).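 Note: mean inhibition of IKKε reported, from the GSK PKIS dataset.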
T4 sequence (whole entry): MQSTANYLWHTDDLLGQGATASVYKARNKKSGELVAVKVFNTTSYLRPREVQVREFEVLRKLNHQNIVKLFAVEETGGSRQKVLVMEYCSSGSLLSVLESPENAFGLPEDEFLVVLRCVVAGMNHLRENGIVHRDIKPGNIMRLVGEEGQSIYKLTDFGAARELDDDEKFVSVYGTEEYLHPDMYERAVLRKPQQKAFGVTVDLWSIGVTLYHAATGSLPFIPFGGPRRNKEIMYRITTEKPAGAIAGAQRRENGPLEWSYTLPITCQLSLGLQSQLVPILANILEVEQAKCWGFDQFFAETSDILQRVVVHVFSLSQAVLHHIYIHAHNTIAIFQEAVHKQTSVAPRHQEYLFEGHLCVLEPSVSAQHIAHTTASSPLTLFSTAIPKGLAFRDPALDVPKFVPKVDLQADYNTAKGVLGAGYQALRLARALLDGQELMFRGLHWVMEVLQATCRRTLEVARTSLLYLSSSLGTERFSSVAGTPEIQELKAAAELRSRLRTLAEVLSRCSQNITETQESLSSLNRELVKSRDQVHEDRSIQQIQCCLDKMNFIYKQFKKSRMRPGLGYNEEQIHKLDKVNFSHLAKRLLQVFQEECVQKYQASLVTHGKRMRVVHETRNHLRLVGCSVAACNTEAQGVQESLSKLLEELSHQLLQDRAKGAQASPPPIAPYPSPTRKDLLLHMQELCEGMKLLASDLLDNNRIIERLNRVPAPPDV
The conditions noted are these: at 0.1 µM.

The inhibition is the change of the read-out against control, counted positive when it falls.

Sphingosine kinase 1 (Homo sapiens), sequence (Q9NYA1 whole entry): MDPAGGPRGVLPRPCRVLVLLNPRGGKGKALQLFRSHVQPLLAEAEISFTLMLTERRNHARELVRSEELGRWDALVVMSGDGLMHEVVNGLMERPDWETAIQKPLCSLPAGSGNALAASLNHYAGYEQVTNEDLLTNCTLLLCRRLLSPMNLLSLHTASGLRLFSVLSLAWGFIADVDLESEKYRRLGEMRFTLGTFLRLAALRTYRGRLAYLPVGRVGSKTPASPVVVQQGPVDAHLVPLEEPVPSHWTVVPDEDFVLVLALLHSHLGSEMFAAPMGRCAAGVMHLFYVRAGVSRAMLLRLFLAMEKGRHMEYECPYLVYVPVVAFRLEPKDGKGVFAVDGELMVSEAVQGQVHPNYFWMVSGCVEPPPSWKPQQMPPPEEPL
Casein kinase II subunit alpha (Homo sapiens), sequence (P68400 whole entry, looked up): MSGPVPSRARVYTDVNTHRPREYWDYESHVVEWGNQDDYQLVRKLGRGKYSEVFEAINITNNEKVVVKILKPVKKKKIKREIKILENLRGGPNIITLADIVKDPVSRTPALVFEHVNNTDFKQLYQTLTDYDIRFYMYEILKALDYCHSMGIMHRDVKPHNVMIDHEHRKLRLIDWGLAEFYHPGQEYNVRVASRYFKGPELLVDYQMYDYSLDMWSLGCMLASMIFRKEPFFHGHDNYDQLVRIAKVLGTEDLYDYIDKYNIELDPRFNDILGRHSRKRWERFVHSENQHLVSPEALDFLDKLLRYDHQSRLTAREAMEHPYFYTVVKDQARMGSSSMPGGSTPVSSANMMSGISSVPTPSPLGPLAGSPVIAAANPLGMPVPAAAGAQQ

As to `CCCN1CCC(c2ccc(Nc3nc(Nc4cc(F)ccc4C(N)=O)c4cc[nH]c4n3)c(OC)c2)CC1`, the inhibition in [1] is -2.44%; in [2] it was 0%; in [3], 0%; in [4] it was 32.4%; in test [5], 70.3%; in test [6], 2.7%. The inhibition turned out to be 18.7% in test [7], 0.13% in test [8], 7.11% in test [9] and 6.68% in test [10].
With `CN1CCC(n2cnc(-c3ccc(F)cc3)c2-c2ccnc(Nc3ccccc3)n2)CC1`, the inhibition was -6.88% in test [1]; -0.42% in test [2]; 0.78% in test [3]; 3.62% in [4]; 8.56% in [5]; 6.78% in test [6]. In addition, the inhibition came out at 1.62% in test [7], 2.83% in test [8], 3.93% in test [9] and 3.59% in test [10].
Consider `CCn1c(-c2nonc2N)nc2cnc(Oc3cccc(NC(=O)c4ccc(N(C)C)cc4)c3)cc21`, for which the inhibition in [1] was -3.07%; in test [2], 0%; in [3] it was 2.32%; in test [4] it was 0.64%; in [5] it was 0.04%; in test [6], 5.93%. Besides, the inhibition turned out to be 2.52% in test [7], 2.96% in test [8], 1.85% in test [9] and 3.07% in [10].
In the case of `CCOc1ccc2c(-c3ccnc(Nc4cccc(C(F)(F)F)c4)n3)cnn2n1`, the inhibition was -1.13% in test [1]; 2.38% in test [2]; -1.13% in [3]; 5.72% in test [4]; 7.82% in [5]; 11.5% in [6]. In addition, the inhibition in [7] stood at 6.76%; in test [8], 4.08%; in test [9], 3.66%; in test [10], 8.35%.
Regarding `COc1cccc(-n2ncc3c(N/N=C/c4ccc(F)cc4)ncnc32)c1`, the inhibition in test [1] is -1.38%; in test [2], -1.23%; in test [3], 0.38%; in test [4], 4.77%; in test [5] it was 15.9%; in test [6] it was 12.3%. Further, the inhibition in test [7] was 6.86%; in [8], 5.69%; in [9], 3.91%; in [10], 14.1%.
On to `FC(F)(F)c1cccc(-c2nn3ncccc3c2-c2ccnc(Nc3ccc4c(c3)OCCO4)n2)c1`, for which the inhibition in [1] was 1.14%; in [2], 0.13%; in test [3] it was -0.65%; in [4], 0.21%; in test [5], -1.98%; in [6], 3.23%. Besides, the inhibition was determined as 0.65% in [7], 2.71% in test [8], 0.36% in test [9] and 2.48% in test [10].
`CC(C)(CO)CNC(=O)c1ccc2c(c1)/C(=N/Nc1ccc(S(N)(=O)=O)cc1)C(=O)N2`: the inhibition turned out to be 0.62% in test [1]; 0.34% in test [2]; 0.16% in [3]; 2.49% in test [4]; 23.5% in [5]; 4.85% in test [6]. For the same molecule, the inhibition stood at 3.43% in test [7], 3.25% in test [8], 0.5% in test [9] and 14.3% in test [10].
Consider `Cc1cccc2c1NC(=O)/C2=N\Nc1ccc(S(N)(=O)=O)cc1`, for which the inhibition in test [1] is 1.88%; in test [2] it was -0.11%; in [3] it was 0.27%; in test [4], -0.53%; in test [5], 0.34%; in test [6], 2.87%. The inhibition in test [7] stood at 0.58%; in test [8] it was 2.93%; in test [9], 3.79%; in [10], 3.32%.

(Values after ChEMBL document CHEMBL1961873, “Compounds: GSK PKIS; Assays: Nanosyn kinase panel” (2012).)
